Source: PubChem (Center for Chemical Genomics, University of Michigan)
HIV TAR-Tat: HIV-1 TAR-Tat binding disruption; HIV-1 TAR RNA, Tat peptide displacement FRET; stronger effect = higher value; z-score (no concentration beside the values); 100,000 tested, 0.6% active; AID 1259389; active = z-score of 3 or more in at least 2 runs
CDC25B-CDK2 inh: human CDC25B-CDK2/CyclinA binding inhibition | HTRF CDC25B-CDK2/CyclinA binding, anti-His/anti-Flag; stronger effect = higher value | AID 1259370 | z-score (no concentration beside the values) | P30305+P24941 | 94,000 tested, 0.72% active; in the data active = z-score above about 3.2
Each line names hits and unclear results; the compound was inactive in the other large screens. Hits are enriched below; roughly 0.93% of the tested compounds scored in any of these assays.

Cc1cc(C)nc(SCCS(=O)(=O)Cc2ccc(Cl)cc2)n1	none (no result: HIV TAR-Tat)
Cc1nc(NC(=O)c2nn(-c3ccccc3)ccc2=O)sc1C(=O)OCC(C)C	none
Cc1cccc(N2CCN(c3ccc4cc(S(=O)(=O)N5CCCC5)ccc4n3)CC2)c1C	none (no result: CDC25B-CDK2 inh)
O=c1cc(-c2cc(O)c(O)c([C@@H]3O[C@H](CO)[C@@H](O)[C@H](O)[C@H]3O)c2)oc2cc(O[C@@H]3O[C@H](CO)[C@@H](O)[C@H](O)[C@H]3O)cc(O)c12	HIV TAR-Tat 25 (no result: CDC25B-CDK2 inh)
Cc1noc(-c2ccccc2)c1NC(=O)NCC1COc2ccccc2O1 (stereo not given)	CDC25B-CDK2 inh 7 (no result: HIV TAR-Tat)
COc1cccc(-c2cc3nc(-c4ccccc4)cc(=O)n3[nH]2)c1	none (no result: HIV TAR-Tat)
COc1ccc(-c2noc(-c3nnn(-c4ccc(OC)cc4)c3N)n2)cc1	none (no result: CDC25B-CDK2 inh)
Nc1ccc(Sc2c3c(nc4nc(-c5ccco5)nn24)CCC3)cc1	none
CCOC(=O)N1CCN(c2ccc([N+](=O)[O-])s2)CC1	HIV TAR-Tat 5.2 (no result: CDC25B-CDK2 inh)
Cc1ccc2nc(Nc3nc4c(c(=O)[nH]3)CCCC4)nc(C)c2c1	none
CCNc1cc(N2CCOCC2)c2noc3c2c1C(=O)c1ccccc1-3	HIV TAR-Tat 11.2
Nc1cccc(C2NC(=O)CS2)c1 (stereo not given)	CDC25B-CDK2 inh 10
Cc1c(C(=O)O)sc2ncnc(Nc3ccc4c(c3)OCCO4)c12	HIV TAR-Tat 25 (no result: CDC25B-CDK2 inh)
NNC(=O)Cc1csc(-c2cccc(-n3cccc3)c2)n1	CDC25B-CDK2 inh 16.5 (no result: HIV TAR-Tat)
O=c1cc(-c2cccnc2)nc2cc(-c3ccco3)[nH]n12	CDC25B-CDK2 inh 19 (no result: HIV TAR-Tat)
Clc1ccc(-c2nnc(-c3ccccc3)o2)cc1	none
CCOc1cc(C2CC(=O)N3CN(c4ccc(F)cc4)CSC3=C2C#N)ccc1O (stereo not given)	HIV TAR-Tat 30
Cc1ccc(-c2onc(C)c2C)cc1S(=O)(=O)Nc1cccc(-c2ccno2)c1	none (no result: CDC25B-CDK2 inh)
Cc1sc2c(c1C)c(=O)n(-c1ccccc1)c1n[nH]c(=S)n21	none (no result: HIV TAR-Tat)
COc1ccc(C2=NN(C(=O)CSC3=NCCS3)C(c3cccc(OC)c3OC)C2)cc1 (stereo not given)	none (no result: HIV TAR-Tat)
CCN1CCN(c2nc3c(c(=O)[nH]c(=O)n3C)n2CCC(C)C)CC1	none (no result: HIV TAR-Tat)
COc1ccc(N2C(=O)C3CC=CCC3C2=O)cc1OC (stereo not given)	none (no result: HIV TAR-Tat)
CCN(CC)c1ccc(C2N(C)c3ccccc3N2C)cc1	none (no result: HIV TAR-Tat)
O=C1CSC(c2cccc(NS(=O)(=O)c3ccc(Cl)cc3)c2)N1 (stereo not given)	none (no result: CDC25B-CDK2 inh)
COc1ccc(Br)cc1C1CC(=O)N2CN(c3ccccc3F)CSC2=C1C#N (stereo not given)	none
COc1ccccc1C1CC(=O)N2CN(C3CCCCC3)CSC2=C1C#N (stereo not given)	none
Cc1ccc(C)n1-c1cc(C(=O)O)cc(C(=O)O)c1	HIV TAR-Tat 17
Cc1cc(C)nc(NS(=O)(=O)c2ccc(Nc3nc(-c4ccc(F)cc4F)cs3)cc2)n1	none (no result: HIV TAR-Tat)
O=C1CC(c2cccs2)Cc2nc(NCCSc3ccc(Cl)cc3)ncc21 (stereo not given)	CDC25B-CDK2 inh 21
CC(C)Cn1cc(NC(=O)Nc2ccc(Br)cc2F)c2ccccc2c1=O	CDC25B-CDK2 inh 14
COc1ccc(Nc2c(-c3cccc(O)c3)nc3ncccn23)cc1OC	none
c1ccc2c(-c3ccncc3)c[nH]c2c1	none (no result: CDC25B-CDK2 inh)
CC1CCC(NC(=O)CCSCc2cnn(-c3ccccc3)c2-n2cccc2)CC1 (stereo not given)	none
COc1ccc(S(=O)(=O)n2nc(C)c(S(=O)(=O)N3CCOCC3)c2C)cc1C	none (no result: CDC25B-CDK2 inh)
Cc1cc2oc(C(=O)Nc3ccc(S(=O)(=O)Nc4onc(C)c4C)cc3)cc(=O)c2cc1C	HIV TAR-Tat 4.4
CCOC(=O)c1sc(=S)n(-c2ccc(Cl)cc2)c1N	none (no result: CDC25B-CDK2 inh)
COc1ccc(S(=O)(=O)N2CCc3cc4cccc(C)c4nc32)c(OC)c1	none
NNC(=O)c1csc(-c2ccccc2)n1	none (no result: HIV TAR-Tat)
COc1ccc(C2C3=C(CC(C)(C)CC3=O)Nc3n[nH]c(-c4ccc(Cl)cc4)c32)cc1 (stereo not given)	none (no result: CDC25B-CDK2 inh)
O=c1ccc2cc(S(=O)(=O)Nc3ccc(Cl)cc3)ccc2[nH]1	none (no result: CDC25B-CDK2 inh)
CCC1=NN(c2ccccc2)C(=O)C1	CDC25B-CDK2 inh 10
O=C(O)CNC(=O)CCCCC(=O)NCC(=O)O	CDC25B-CDK2 inh 10 (no result: HIV TAR-Tat)
Cc1nnc(NC(=O)CSc2nnc(Cn3c(=O)sc4ccccc43)n2-c2ccccc2)s1	none
Cc1cc(Cl)ccc1OCc1nc(-c2ccc(NS(C)(=O)=O)cc2)no1	none (no result: CDC25B-CDK2 inh)
CC1=NN(c2ccccc2)C(=O)/C1=C1/C(=O)N(c2ccccc2)N=C1C	none (no result: HIV TAR-Tat)
Cc1cc(=O)n2[nH]c(CNc3ccccc3)nc2n1	none
COc1ccc(C2CC(=O)N3CN(Cc4ccco4)CSC3=C2C#N)cc1OC (stereo not given)	CDC25B-CDK2 inh 5.5
O=C1CC(c2ccccc2Cl)C2=C(CC(c3ccccc3Cl)CC2=O)N1 (stereo not given)	HIV TAR-Tat 15.1
